Parameters in all cases: scale not given: direction of the effect not stated beside the values
Experiment [1] has as its target Protein translocase subunit SecA (Escherichia coli (strain K12)) (UniProt P10408). The experiment can be described thus: Assay to Identify E. coli SecA ATPase Inhibitors. It is filed as functional. The settings on record: 30 µM.
Experiment [2] addresses T1, Ubiquitin-activating enzyme e1, putative (Leishmania donovani (strain BPK282A1)) (UniProt E9BSI1).
T1 sequence (whole entry): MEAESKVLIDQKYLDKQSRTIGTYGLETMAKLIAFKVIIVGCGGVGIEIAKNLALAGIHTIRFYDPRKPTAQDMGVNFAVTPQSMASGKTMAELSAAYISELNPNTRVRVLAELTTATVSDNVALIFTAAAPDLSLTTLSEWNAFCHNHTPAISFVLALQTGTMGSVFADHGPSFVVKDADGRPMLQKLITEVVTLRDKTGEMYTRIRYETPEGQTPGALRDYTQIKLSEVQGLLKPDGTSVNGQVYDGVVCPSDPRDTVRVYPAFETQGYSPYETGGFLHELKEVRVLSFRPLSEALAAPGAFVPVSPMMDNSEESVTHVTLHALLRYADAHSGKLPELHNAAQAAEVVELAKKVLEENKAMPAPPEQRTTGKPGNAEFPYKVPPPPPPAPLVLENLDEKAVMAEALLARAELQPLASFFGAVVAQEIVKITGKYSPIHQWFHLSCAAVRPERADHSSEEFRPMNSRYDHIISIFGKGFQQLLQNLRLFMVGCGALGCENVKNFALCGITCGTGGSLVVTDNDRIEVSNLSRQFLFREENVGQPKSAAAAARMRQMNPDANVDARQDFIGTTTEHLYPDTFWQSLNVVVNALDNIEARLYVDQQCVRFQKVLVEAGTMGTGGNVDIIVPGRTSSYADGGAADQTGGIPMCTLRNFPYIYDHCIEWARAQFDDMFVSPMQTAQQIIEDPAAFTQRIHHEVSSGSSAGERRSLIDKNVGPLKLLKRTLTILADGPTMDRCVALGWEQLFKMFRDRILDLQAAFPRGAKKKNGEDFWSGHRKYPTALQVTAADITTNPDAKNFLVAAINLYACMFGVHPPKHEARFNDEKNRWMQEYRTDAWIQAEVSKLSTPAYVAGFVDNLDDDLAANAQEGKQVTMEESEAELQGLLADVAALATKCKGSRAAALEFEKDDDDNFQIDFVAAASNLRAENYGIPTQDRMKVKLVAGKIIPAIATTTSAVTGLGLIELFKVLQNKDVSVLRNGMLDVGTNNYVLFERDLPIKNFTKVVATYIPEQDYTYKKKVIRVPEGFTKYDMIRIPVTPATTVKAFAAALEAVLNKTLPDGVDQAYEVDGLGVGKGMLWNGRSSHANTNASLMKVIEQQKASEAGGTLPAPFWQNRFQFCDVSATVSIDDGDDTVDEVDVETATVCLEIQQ
The experiment can be described thus: Leishmania donovani Ubiquitin Activating Enzyme (LdE1). Particulars: 30 µM. It is filed as functional.

In experiment [3] the target is AMP-activated protein kinase, AMPK (Homo sapiens) (UniProt P54646+O43741+P54619+Q9UGJ0+Q9Y478+Q13131+Q9UGI9). The experiment can be described thus: AMP-dependent Kinase enzyme assay. An in vitro enzyme assay that detects ADP turnover that is directly proportional to AMPK activity. This uses naive AMPK that is activated during the assay with MK-8722. The settings on record: 30 µM. It is filed as functional.

Experiment [4] deals with Sialic acid-binding Ig-like lectin 9 (Homo sapiens) (UniProt Q9Y336). Kind of experiment: Hs-Siglec9 ALPHAscreen SOP 20170721. Particulars: 10 µM.
Sequence of Sialic acid-binding Ig-like lectin 9 (Homo sapiens) (Q9Y336 whole entry): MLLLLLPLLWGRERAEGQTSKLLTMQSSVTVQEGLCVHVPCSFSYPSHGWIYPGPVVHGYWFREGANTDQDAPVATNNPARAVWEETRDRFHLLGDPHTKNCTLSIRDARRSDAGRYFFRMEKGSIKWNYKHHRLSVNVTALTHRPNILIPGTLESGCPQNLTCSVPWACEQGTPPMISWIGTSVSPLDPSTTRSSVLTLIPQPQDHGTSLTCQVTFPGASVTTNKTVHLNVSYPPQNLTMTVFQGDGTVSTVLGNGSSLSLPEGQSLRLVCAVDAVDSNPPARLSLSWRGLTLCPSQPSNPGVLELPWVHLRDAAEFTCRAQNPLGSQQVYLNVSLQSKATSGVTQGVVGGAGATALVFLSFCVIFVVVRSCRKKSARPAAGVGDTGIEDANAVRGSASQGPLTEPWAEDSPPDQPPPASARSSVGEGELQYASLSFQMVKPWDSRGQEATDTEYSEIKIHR
For another experiment, the system named is Trypanosoma cruzi. Kind of experiment: Trypanosoma cruzi phosphomannomutase and mannose-1-phosphate guanylyltransferase assay. Particulars: 10 µM. Format: functional.
Experiment [5] concerns the target T2, Arginase-2, mitochondrial (Homo sapiens) (UniProt P78540).
T2 sequence (whole entry): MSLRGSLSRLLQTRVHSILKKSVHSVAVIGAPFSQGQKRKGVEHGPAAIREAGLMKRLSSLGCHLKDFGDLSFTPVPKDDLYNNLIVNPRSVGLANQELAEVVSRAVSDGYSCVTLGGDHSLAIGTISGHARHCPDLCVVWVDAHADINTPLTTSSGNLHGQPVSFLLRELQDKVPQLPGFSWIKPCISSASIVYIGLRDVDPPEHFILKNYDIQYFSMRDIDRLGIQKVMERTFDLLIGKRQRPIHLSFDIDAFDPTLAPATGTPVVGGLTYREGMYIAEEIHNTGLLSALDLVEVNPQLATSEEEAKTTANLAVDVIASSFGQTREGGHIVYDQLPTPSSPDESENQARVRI
The experiment can be described thus: in vitro enzyme assay to detect the production of urea directly proportional to the activity of Arginase II. Note: in the data most compounds retested in dose-response had high values. Format: functional. Particulars: 33.3 µM.

Experiment [6] has as its target T3, Proteasome subunit beta (Trypanosoma cruzi) (UniProt O96673).
T3 sequence (whole entry): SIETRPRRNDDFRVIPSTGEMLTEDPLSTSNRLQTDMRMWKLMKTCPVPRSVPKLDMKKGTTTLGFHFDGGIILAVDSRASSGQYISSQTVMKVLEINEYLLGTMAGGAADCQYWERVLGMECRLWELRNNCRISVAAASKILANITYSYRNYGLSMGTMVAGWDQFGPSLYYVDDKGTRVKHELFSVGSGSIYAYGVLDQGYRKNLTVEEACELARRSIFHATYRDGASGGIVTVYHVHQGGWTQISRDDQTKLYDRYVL
The experiment can be described thus: Trypanosoma cruzi proteasome chymotrypsin-like activity (TcProtChymo) assay. Note: in the data most compounds retested in dose-response had high values. Format: functional. The settings on record: 9.37 µM.

A further experiment is filed under the species Homo sapiens. The experiment can be described thus: To identify inhibition of the IFN signalling (Jak-Stat) pathway via expression of an eGFP reporter gene under the control of an IFN-stimulated response element (ISRE) containing MxA promoter. Format: functional. Particulars: 30 µM. Background: A reporter such as luciferase makes a cellular process visible.

Experiment [7] deals with T4, Tyrosyl-tRNA synthetase, putative (Trypanosoma cruzi (strain CL Brener)) (UniProt Q4DSP6).
T4 sequence (whole entry): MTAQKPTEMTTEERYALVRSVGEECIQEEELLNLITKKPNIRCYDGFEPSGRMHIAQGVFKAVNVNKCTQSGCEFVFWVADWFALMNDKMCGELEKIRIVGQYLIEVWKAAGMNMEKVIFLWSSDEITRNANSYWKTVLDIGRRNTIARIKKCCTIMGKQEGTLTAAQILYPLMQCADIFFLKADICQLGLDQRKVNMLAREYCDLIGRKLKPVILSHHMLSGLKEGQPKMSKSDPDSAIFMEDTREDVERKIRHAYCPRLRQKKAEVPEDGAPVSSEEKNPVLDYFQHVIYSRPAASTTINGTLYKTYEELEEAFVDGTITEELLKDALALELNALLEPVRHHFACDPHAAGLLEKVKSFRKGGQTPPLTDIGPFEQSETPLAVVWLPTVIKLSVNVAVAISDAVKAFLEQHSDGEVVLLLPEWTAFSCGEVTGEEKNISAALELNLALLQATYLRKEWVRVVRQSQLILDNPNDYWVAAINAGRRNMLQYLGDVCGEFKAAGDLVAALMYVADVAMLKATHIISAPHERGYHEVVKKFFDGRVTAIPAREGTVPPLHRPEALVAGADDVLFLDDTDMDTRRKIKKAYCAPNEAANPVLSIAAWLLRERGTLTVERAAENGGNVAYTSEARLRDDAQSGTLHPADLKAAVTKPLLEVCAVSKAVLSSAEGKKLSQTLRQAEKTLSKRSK
The experiment can be described thus: Trypanosoma cruzi tyrosyl tRNA synthetase (TcYRS) _High Tyrosine SOP. Note: in the data most compounds retested in dose-response had high values. It is filed as functional. The settings on record: 30 µM.

The target of experiment [8] is T4, Tyrosyl-tRNA synthetase, putative (Trypanosoma cruzi (strain CL Brener)). Kind of experiment: Trypanosoma cruzi tyrosyl tRNA synthetase (TcYRS) SOP. Format: functional. The settings on record: 30 µM.
The target of experiment [9] is Chromo domain-containing protein 1 (Saccharomyces cerevisiae (strain ATCC 204508 / S288c) (Baker's yeast)) (UniProt P32657). Kind of experiment: ScCHD-1 Enzyme Inhibition Assay. Note: in the data most compounds retested in dose-response had high values. It is filed as functional. The settings on record: 30 µM.
Sequence of Chromo domain-containing protein 1 (Saccharomyces cerevisiae (strain ATCC 204508 / S288c) (Baker's yeast)) (P32657 whole entry, the tested form may be a part): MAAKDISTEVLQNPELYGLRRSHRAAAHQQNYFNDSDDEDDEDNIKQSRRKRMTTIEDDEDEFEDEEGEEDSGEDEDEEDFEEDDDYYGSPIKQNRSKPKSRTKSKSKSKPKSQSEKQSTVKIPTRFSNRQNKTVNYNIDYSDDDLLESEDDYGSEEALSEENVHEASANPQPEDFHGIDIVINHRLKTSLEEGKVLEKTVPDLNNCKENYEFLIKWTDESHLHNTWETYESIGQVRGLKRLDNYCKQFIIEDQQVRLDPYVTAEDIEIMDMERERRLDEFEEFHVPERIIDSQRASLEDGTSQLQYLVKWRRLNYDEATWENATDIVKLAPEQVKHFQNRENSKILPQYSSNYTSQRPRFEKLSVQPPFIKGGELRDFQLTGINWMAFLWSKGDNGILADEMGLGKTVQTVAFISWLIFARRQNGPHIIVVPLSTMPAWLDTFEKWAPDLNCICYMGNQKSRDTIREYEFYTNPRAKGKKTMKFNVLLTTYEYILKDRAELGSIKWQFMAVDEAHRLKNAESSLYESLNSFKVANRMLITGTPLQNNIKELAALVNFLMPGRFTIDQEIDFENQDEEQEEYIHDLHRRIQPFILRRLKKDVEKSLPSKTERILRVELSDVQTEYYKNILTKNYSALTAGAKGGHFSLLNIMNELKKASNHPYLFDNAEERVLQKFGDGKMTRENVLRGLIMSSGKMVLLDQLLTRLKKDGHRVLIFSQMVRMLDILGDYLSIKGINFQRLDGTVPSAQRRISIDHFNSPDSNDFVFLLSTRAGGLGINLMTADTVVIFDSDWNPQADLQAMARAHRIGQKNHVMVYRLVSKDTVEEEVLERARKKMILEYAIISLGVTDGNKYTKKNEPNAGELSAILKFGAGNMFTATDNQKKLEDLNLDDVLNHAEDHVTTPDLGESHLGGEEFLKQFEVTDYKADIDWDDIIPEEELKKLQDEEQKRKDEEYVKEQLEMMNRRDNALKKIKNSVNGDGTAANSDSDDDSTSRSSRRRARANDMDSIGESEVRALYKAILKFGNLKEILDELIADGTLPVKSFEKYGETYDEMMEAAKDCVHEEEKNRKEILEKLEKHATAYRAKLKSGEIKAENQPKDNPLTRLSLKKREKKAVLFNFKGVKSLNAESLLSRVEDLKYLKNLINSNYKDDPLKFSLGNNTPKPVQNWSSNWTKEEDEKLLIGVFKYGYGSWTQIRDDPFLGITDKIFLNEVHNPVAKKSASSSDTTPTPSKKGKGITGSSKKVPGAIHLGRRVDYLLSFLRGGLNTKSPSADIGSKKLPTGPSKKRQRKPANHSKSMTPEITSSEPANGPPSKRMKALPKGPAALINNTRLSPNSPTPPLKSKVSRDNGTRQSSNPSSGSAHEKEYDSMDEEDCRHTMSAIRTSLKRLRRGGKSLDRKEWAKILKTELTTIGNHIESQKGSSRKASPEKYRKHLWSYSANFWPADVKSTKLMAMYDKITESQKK

SMILES strings stand for the structures. For some of these results: Measured potencies and affinities stand elsewhere.

Sequence of Protein translocase subunit SecA (Escherichia coli (strain K12)) (P10408 whole entry): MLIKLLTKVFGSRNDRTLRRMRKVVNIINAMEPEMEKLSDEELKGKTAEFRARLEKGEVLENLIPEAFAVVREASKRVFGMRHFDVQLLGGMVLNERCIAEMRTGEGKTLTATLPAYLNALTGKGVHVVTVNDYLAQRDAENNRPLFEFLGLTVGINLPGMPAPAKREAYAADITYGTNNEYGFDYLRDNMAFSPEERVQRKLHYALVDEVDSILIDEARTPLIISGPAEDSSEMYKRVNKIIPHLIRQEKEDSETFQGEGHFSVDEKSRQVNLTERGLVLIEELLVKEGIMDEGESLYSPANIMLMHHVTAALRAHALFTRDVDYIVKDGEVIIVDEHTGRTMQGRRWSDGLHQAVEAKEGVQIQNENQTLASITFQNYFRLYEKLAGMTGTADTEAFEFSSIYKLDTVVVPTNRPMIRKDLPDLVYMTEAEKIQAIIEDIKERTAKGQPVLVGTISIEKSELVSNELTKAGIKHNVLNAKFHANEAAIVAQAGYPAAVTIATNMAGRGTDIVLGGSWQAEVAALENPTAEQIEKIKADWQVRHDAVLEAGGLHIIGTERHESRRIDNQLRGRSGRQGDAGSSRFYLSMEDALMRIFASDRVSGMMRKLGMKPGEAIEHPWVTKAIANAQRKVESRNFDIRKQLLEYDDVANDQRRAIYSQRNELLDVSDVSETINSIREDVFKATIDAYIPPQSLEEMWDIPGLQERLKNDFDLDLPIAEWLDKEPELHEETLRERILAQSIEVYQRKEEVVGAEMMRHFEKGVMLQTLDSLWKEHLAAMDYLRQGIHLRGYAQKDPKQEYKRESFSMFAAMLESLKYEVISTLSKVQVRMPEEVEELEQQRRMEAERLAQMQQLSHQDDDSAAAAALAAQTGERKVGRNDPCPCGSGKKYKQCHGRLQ

For `Cc1nnc(N2CC[C@H](OCC3CC3)[C@@H](Cc3ccccc3)C2)s1`, the Percent Effect in experiment [1] is -2.17%; in experiment [2] it was -5.33%; in [3] it was 8.54%; in experiment [4] it was 9.81%; with Trypanosoma cruzi, 5.99%; in experiment [5], -31.7%. In addition, the Percent Effect in [6] was 7.01%; in the experiment filed under Homo sapiens it was -7.72%; in [7], 0%; in experiment [8], 5%; in experiment [9] it was -3.2%.

As for `Cc1cc(F)ccc1CNCCn1cccn1`, the Percent Effect was -2.76% in experiment [1]; -1.39% in experiment [2]; -3.57% in experiment [3]; 0.503% in [4]; 5.15% in the experiment on Trypanosoma cruzi; -0.883% in experiment [5]. Moreover, the Percent Effect in [6] is 8.95%; in the experiment listed under Homo sapiens, 1.75%; in experiment [7], 1.05%; in experiment [8], 2.56%; in experiment [9], -0.034%.

On to `Cc1nc(CN(C)C2CCN(Cc3ccno3)C2)no1` (stereo not drawn), for which the Percent Effect in experiment [1] is -3.58%; in [2], 18.2%; in [3] it was -53.5%; in experiment [4] it was -23.7%; in the experiment with Trypanosoma cruzi it was 5.19%; in experiment [5] it was -7.79%. Also, the Percent Effect in [6] amounted to 29.4%; in the experiment filed under Homo sapiens it was 4.64%; in experiment [7], 3.81%; in [8], 18.8%; in experiment [9] it was 3.1%.

Turning to `CC(CNC(=O)Nc1cn[nH]c1)N1CCc2ccccc2C1` (stereo not drawn), the Percent Effect in [1] was -4.87%; in experiment [2] it was 15.6%; in experiment [3], -4.05%; in experiment [4], -3.09%; in the experiment on Trypanosoma cruzi, -1.67%; in experiment [5], 0.632%. Moreover, the Percent Effect in experiment [6] is 14.2%; in the experiment filed under Homo sapiens, 12.5%; in experiment [7], 9.52%; in [8], 21.2%; in experiment [9] it was -18%.

In the case of `Cc1nc(CN2CCCC(Cn3cc(CCO)nn3)C2)c[nH]1` (stereo not drawn), the Percent Effect in [1] is -1.16%; in [2], 0%; in experiment [3], -4.62%; in [4], 20.6%; in the experiment with Trypanosoma cruzi, 5.21%; in experiment [5], 0.952%. Also, the Percent Effect in experiment [6] is 5.17%; in the experiment filed under Homo sapiens, -10.1%; in [7], 1.59%; in experiment [8], 9.76%; in experiment [9], -7.08%.

For the compound `COCCN1CCN(C(=O)c2cc(C(C)C)on2)[C@H]2CS(=O)(=O)C[C@H]21`, the Percent Effect is -4.23% in experiment [1]; 1.39% in [2]; -4.33% in experiment [3]; -3.43% in [4]; -3.6% in the experiment on Trypanosoma cruzi; -0.442% in experiment [5]. The Percent Effect in experiment [6] was 17.2%; in the experiment filed under Homo sapiens, -5.77%; in experiment [7], 2.1%; in experiment [8], 0%; in experiment [9] it was -2.65%.

`c1ccc(-c2nc(CN3CCCC(Cn4cncn4)C3)no2)cc1` (stereo not drawn): the Percent Effect in experiment [1] was -5.26%; in [2], -3.8%; in [3], 7.69%; in experiment [4], -3.34%; in the experiment with Trypanosoma cruzi, -3.59%; in [5], 5.38%. For the same compound, the Percent Effect was 4.8% in experiment [6]; 0.0835% in the experiment filed under Homo sapiens; 2.08% in experiment [7]; 7.59% in experiment [8]; -9.44% in [9].

For the compound `O=C(c1ccc2c(c1)OCO2)N1CCC[C@]2(C[C@H](OCC3CC3)CO2)C1`, the Percent Effect in experiment [1] is -3.85%; in experiment [2], 13.3%; in [3] it was 10.8%; in experiment [4], -11.4%; in the experiment on Trypanosoma cruzi it was 0.197%; in experiment [5] it was 2.56%. In addition, the Percent Effect in experiment [6] is 5.37%; in the experiment filed under Homo sapiens it was 6.01%; in [7], 8.51%; in [8], 14.1%; in experiment [9], -8.25%.

These data come from ChEMBL document CHEMBL3988442, “University of Dundee, Small-Polar-MMV Screening Library” (2021).
